Screening results (PubChem)
aSyn 5UTR act = Activators working through SNCA 5'UTR binding (MLPCN); alpha-synuclein 5'UTR reporter, activators screen; activity score, % (tested at 7.5 µM), hits read low; 7.1% of 300,000 active; AID 1814; in the data active = activity score below about -60%
A number is an active result; i = inactive. The list is a sample of the results.

SMILES	aSyn 5UTR act
CCN(CC)S(=O)(=O)c1ccc(Cl)c(C(=O)Oc2cccc(-c3cnc4ccccc4n3)c2)c1	-90
Cc1ccc2cc(C3C(C#N)=C(N)Oc4c3ccc3cccnc43)c(=O)[nH]c2c1 (stereo not given)	i
CN(C)S(=O)(=O)c1ccc(-c2cn3ccccc3n2)cc1	-193.7
COc1cccc(C(=O)O/N=C(\N)c2ccc([N+](=O)[O-])cc2)c1OC	-208
COc1ccc(SCC(=O)c2cc(C)c(OC(=S)N(C)C)c(C)c2)cc1	-82
Cc1ccc2nc(N(CCCN(C)C)C(=O)c3cc(-c4cccs4)nc4ccccc34)sc2c1	i
CC(C)(C)NC(=O)C(=O)NNC(=O)c1cccc(F)c1	-89
CCc1ccc(N2CSC3=C(C#N)C(c4cccs4)CC(=O)N3C2)cc1 (stereo not given)	-94
Cc1cccc(N=Nc2cn[nH]c2-c2ccco2)c1	-125
Cc1ccccc1N=Nc1ccc(O)c2ncccc12	i
Cc1ccc2nc3sc(C(=O)N4CCCc5ccccc54)c(N)c3cc2c1	-158
COc1ccc(C(=O)O/N=C(\N)c2ccccc2)cc1	-82
CC(=O)c1ccc(NC(=O)c2cccs2)cc1	-88
O=C(OCc1ccccc1F)c1ccc2c(c1)-c1ccccc1C2=O	-121
Cc1cc(C)n2c(Br)c(CSc3nc4ccccc4s3)nc2n1	-79.2
CC1CCN(C(=O)CCN2C(=O)/C(=C/c3cccs3)SC2=S)CC1	-74.7
O=C(/C=C/c1ccc2c(c1)OCO2)Nc1ccc(Cl)cn1	-110
CC(=O)N1CCc2c(sc(NC(=O)C3COc4ccccc4O3)c2C(N)=O)C1 (stereo not given)	-74
Cc1cccc(NC(=O)c2sc3nc(-c4ccccc4)cn3c2C)n1	-123.5
O=C(Nc1ccccc1)Nc1cccn(Cc2c(F)cccc2Cl)c1=O	-103
Cc1ccsc1/C=C1\CCC(C2CCCC2)C1=O (stereo not given)	-163.5
Cc1ccc(Nc2nc(NCc3ccco3)c3ccccc3n2)cc1	-139
O=C(Nc1ccc(N2CCCC2)cc1)c1ccc(Cl)cc1Cl	-88
CCOC(=O)c1sc(Nc2ccccc2)nc1C	-96
CN(Cc1ccccc1)C(=O)c1ccc([N+](=O)[O-])o1	-84
SMILES	aSyn 5UTR act
CCc1ccc(OCc2cnc(Cl)s2)cc1	-78
COc1cccc(NC(=O)Nc2ccc3c(c2)OCO3)c1	-111
Cc1cccc(-c2noc(CSc3ccccc3)n2)c1	-169.6
COc1ccc2c(c1)CCc1c-2n[nH]c1C(=O)NCCC(C)C	-71.3
CC(C)(C)NC(=O)N1CCN(c2nc(-c3ccccc3)ns2)CC1	-118.9
CCOC(=O)c1sc(Nc2nc(C)cc(C)n2)nc1C	i
Cc1ccccc1NC(=O)Nc1ccc(C(F)(F)F)cc1	-100
O=C(c1cc2ccccc2oc1=O)N(Cc1cccs1)C1CCS(=O)(=O)C1 (stereo not given)	-104
Cc1ccc(-c2nc3cccnc3s2)cc1NS(C)(=O)=O	-186.1
O=C(Nc1ccccc1)C1=C[C@H](c2ccccc2)C[C@H](OCCCCO)O1	-146.5
COc1ccccc1NC(=O)c1ccc(-c2ccccc2F)o1	-145.4
CC(C)(C)n1cnc2cc(NC(=O)c3cccs3)ccc21	-134
CCOc1ccccc1OCCCOc1ccc(C)cc1Cl	-111
CSc1ccc(C2c3[nH]c4ccccc4c3CCN2C(=O)c2cc(C)n(C)n2)cc1 (stereo not given)	-287
CC1CCC(=C(C#N)c2nc(-c3cc4ccccc4oc3=O)cs2)CC1 (stereo not given)	-258
Cc1cc(=O)oc2cc(NC(=O)c3cc4ccccc4o3)ccc12	-93.7
CN(C)/C=C/C(=O)/C=C/c1ccc(Cl)cc1Cl	-150
O=C(CCl)Oc1ccc2occ(C(=O)c3cccs3)c2c1	-193.4
CC1(C)CC(=O)c2sc(NC(=O)C(C)(C)C)nc2C1	-184.0
O=C(c1cnsn1)N1CCC(CO)(Cc2cccc(F)c2)CC1	-138
O=C(CCN1C(=O)/C(=C/c2ccccc2Cl)SC1=S)NC1C=CS(=O)(=O)C1 (stereo not given)	-71
O=c1c2ccccc2nnn1CSc1ccccc1F	-98
CNc1nc(-c2ccc3c(c2)CCN3C(=O)CC(C)(C)C)c(C)s1	-118
FC(F)(F)Oc1ccc(Nc2nc3ccccc3o2)cc1	-260
COc1ccc(C(=O)NNC(=S)Nc2ccccc2)cc1	-207
SMILES	aSyn 5UTR act
c1ccc(SCc2nc(-c3cccnc3)no2)cc1	-103.3
CC(C)(C)n1cnc2cc(NC(=O)c3ccccc3)ccc21	-137
CN1CCN(C(=O)c2cc(COc3ccccc3)on2)[C@@H](c2ccccc2)C1	-165.7
Cc1ccc(-c2nc3ccccc3s2)cc1S(=O)(=O)N1CCOCC1	-66.0
CC(CS(=O)(=O)c1ccccc1[N+](=O)[O-])N1CCOCC1 (stereo not given)	-69.7
O=C(/C=C/c1ccco1)Nc1ccc(N2CCCC2)cc1	-207
COc1cc2c(cc1OC)CN(c1ccc(C(F)(F)F)cn1)CC2	-157
O=C(Nc1nc2c(s1)CN(Cc1ccccc1)CC2)C1CCC1	-108
Cc1ccc2nc(N3C(=O)C(O)=C(C(=O)c4ccco4)C3c3ccc(C)o3)sc2c1 (stereo not given)	-82
O=C(c1ccc(Cl)cc1)c1cnc2ccccn12	-125.7
O=C(Nc1cc(Cl)ccc1Cl)c1noc2c1CCCC2	-67
CCOC(=O)C1CCCN(C(=O)CCC(=O)Nc2ccc3nc(N4CCOCC4)cc(C)c3c2)C1 (stereo not given)	-62.7
